Data published in article PMC7862700, “An all-to-all approach to the identification of sequence-specific readers for epigenetic DNA modifications on cytosine”.

Legend:
Assay in all cases: DAPPL (digital affinity profiling via proximity ligation, sequencing); 10 mM Tris-HCl pH 7.5, 50 mM NaCl, 1 mM DTT, 4% glycerol, room temperature, 30 min; GST-TFs on glutathione beads, 16-mer random dsDNA library, 0.1% formaldehyde crosslink after washing; high values mean tight binding
FEV = molecular target: T1, FEV (Homo sapiens, UniProt Q99581 1-238); details: protein: recombinant; tags: N-terminal GST; dsDNA, one strand shown
T1 sequence: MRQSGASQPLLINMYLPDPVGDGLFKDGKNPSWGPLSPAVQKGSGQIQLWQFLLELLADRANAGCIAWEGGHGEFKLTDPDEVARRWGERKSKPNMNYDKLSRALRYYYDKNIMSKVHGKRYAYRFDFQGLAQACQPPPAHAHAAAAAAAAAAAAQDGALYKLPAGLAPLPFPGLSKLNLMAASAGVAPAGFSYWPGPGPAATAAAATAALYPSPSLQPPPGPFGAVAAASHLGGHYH
Outline: (§1)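 The binding signal reported is, for every hexamer, its read frequency for a factor over its read frequency for the tag-only sample. Reads came from pools of yeast-expressed, GST-fused human transcription factors on glutathione beads, barcoded with DNA and mixed with that sample, which were incubated with 200 nmole of a random double-stranded 16-mer DNA library in Tris/NaCl/DTT/glycerol buffer at room temperature for 30 min. After washing, the pools were crosslinked with 0.1% formaldehyde, proximity-ligated with BsaI/T4 ligase for 1 h at 37 °C, PCR-amplified and sequenced on an Illumina NextSeq500.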

ETV5 = ETV5 (Homo sapiens, UniProt P41161 1-510); details: protein: recombinant; tags: N-terminal GST; dsDNA, one strand shown
Outline: as §1

HSF1 = HSF1 (Homo sapiens, UniProt Q00613 1-529); details: protein: recombinant; tags: N-terminal GST; chain copies: 3; dsDNA, one strand shown
Outline: as §1

SPIC = molecular target: T2, SPIC (Homo sapiens, UniProt Q8N5J4 1-248); details: protein: recombinant; tags: N-terminal GST; dsDNA, one strand shown
T2 sequence: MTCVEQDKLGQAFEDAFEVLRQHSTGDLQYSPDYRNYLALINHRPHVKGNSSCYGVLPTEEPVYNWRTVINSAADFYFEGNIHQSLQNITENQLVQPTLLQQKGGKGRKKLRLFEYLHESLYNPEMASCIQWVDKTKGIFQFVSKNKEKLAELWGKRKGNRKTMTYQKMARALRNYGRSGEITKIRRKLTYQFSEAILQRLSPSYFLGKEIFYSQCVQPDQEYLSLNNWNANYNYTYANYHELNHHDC
Outline: as §1

ELF4 = ELF4 (Homo sapiens, UniProt Q99607 1-663); details: protein: recombinant; tags: N-terminal GST; dsDNA, one strand shown
Outline: as §1

ELK4 = molecular target: T3, ELK4 (Homo sapiens, UniProt P28324-2 1-405); details: protein: recombinant; tags: N-terminal GST; dsDNA, one strand shown
T3 sequence: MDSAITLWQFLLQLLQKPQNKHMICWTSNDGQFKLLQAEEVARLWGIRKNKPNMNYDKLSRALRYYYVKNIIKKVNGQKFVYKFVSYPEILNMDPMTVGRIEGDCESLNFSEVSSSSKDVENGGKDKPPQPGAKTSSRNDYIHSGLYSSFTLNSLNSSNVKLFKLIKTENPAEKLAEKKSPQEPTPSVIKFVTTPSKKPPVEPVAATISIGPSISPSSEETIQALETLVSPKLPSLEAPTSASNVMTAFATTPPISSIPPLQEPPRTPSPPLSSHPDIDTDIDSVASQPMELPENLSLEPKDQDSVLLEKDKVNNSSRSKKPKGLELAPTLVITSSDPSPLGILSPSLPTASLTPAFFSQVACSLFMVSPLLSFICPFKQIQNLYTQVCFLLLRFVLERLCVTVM
Outline: as §1

ETV2 = molecular target: T4, ETV2 (Homo sapiens, UniProt O00321 1-342); details: protein: recombinant; tags: N-terminal GST; dsDNA, one strand shown
T4 sequence: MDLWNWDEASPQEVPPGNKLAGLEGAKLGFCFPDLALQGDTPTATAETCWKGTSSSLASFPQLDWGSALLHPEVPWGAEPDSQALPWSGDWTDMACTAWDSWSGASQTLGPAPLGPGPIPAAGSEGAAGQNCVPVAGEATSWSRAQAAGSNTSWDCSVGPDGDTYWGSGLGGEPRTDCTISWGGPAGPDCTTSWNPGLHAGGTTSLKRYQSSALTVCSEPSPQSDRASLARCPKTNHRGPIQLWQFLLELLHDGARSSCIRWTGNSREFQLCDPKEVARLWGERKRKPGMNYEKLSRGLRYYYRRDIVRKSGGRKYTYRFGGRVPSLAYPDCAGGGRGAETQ
Outline: as §1

ELF3 = molecular target: T5, ELF3 (Homo sapiens, UniProt P78545 1-371); details: protein: recombinant; tags: N-terminal GST; dsDNA, one strand shown
T5 sequence: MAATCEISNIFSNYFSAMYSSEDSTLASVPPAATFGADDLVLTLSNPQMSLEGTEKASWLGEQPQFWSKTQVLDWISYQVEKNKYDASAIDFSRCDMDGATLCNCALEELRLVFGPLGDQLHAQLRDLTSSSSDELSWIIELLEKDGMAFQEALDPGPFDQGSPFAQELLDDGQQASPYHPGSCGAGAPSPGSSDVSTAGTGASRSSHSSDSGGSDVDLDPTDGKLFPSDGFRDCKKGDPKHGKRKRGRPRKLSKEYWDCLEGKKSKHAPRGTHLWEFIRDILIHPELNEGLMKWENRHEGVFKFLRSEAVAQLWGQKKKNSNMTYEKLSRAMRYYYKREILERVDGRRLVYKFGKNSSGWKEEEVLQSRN
Outline: as §1

ETV1 = ETV1 (Homo sapiens, UniProt P50549 1-477); details: protein: recombinant; tags: N-terminal GST; dsDNA, one strand shown
Outline: as §1

ERF = molecular target: T6, ERF (Homo sapiens, UniProt P50548 1-548); details: protein: recombinant; tags: N-terminal GST; dsDNA, one strand shown
T6 sequence: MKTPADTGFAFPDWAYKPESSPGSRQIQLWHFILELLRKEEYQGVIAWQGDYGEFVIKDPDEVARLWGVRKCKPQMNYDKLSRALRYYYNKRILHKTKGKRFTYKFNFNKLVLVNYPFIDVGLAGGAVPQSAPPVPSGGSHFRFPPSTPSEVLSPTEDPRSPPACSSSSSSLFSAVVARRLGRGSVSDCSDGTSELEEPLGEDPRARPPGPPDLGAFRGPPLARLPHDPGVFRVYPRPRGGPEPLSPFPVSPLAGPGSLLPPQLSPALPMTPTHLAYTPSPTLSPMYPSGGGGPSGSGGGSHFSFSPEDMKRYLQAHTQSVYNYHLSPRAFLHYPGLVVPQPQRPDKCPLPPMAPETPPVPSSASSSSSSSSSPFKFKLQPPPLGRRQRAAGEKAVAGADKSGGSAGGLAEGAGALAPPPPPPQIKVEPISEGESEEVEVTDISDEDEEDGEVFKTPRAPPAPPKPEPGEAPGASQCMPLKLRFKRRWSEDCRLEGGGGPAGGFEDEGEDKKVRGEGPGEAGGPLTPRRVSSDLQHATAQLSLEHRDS
Outline: as §1

ETV3L = molecular target: T7, ETV3L (Homo sapiens, UniProt Q6ZN32 1-361); details: protein: recombinant; tags: N-terminal GST; dsDNA, one strand shown
T7 sequence: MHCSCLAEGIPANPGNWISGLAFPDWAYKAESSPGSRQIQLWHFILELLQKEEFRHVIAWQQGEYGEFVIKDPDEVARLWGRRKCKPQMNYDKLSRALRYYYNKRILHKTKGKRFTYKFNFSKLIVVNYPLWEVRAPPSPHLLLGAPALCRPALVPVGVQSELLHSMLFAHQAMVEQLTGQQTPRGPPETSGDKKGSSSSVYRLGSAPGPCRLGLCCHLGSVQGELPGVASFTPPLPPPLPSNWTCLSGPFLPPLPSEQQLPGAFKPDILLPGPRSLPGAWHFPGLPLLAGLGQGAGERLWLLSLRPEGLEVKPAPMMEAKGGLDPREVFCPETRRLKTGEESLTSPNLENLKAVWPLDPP
Outline: as §1

ETS2 = molecular target: T8, ETS2 (Homo sapiens, UniProt P15036 1-469); details: protein: recombinant; tags: N-terminal GST; dsDNA, one strand shown
T8 sequence: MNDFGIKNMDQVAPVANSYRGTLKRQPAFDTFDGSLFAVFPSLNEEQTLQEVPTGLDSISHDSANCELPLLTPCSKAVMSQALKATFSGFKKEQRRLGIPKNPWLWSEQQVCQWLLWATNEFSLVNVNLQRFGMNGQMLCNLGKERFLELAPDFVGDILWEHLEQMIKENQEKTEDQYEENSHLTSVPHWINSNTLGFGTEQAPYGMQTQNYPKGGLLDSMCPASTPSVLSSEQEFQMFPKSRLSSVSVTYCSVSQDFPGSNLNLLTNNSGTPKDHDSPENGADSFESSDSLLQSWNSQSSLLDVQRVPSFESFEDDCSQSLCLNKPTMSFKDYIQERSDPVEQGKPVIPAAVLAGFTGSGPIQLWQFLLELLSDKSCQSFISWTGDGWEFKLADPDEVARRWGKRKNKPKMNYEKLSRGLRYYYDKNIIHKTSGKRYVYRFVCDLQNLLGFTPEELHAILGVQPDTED
Outline: as §1

SPDEF = molecular target: T9, SPDEF (Homo sapiens, UniProt O95238 1-335); details: protein: recombinant; tags: N-terminal GST; dsDNA, one strand shown
T9 sequence: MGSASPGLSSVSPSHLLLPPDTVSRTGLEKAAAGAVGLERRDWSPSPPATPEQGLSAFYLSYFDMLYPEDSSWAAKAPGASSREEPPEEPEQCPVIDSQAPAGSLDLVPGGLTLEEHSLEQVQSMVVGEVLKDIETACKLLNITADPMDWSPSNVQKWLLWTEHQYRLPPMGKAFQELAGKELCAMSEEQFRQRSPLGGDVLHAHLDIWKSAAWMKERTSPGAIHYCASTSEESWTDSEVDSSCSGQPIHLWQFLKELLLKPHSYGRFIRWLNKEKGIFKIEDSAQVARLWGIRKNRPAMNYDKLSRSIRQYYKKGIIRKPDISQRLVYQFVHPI
Outline: as §1

ETV7 = molecular target: T10, ETV7 (Homo sapiens, UniProt Q9Y603 1-341); details: protein: recombinant; tags: N-terminal GST; dsDNA, one strand shown
T10 sequence: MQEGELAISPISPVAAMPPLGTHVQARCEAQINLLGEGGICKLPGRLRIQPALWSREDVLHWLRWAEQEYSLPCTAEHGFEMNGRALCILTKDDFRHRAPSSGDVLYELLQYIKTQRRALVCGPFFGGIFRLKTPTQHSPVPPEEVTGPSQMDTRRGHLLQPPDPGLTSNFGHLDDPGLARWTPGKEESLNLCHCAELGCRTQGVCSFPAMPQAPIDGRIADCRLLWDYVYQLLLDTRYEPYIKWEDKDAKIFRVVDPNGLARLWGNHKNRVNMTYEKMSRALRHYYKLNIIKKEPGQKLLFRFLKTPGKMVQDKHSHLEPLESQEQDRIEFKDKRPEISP
Outline: as §1

ELF5 = molecular target: T11, ELF5 (Homo sapiens, UniProt Q9UKW6-2 1-255); details: protein: recombinant; tags: N-terminal GST; dsDNA, one strand shown
T11 sequence: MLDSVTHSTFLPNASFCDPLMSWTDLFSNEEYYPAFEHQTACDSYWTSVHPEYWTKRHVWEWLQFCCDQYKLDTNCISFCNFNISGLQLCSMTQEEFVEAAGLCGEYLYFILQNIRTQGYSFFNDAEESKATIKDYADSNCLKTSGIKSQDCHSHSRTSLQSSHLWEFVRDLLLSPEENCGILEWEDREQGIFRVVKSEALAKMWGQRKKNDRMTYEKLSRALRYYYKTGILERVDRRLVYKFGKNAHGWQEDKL
Outline: as §1

ETV3 = molecular target: T12, ETV3 (Homo sapiens, UniProt P41162-2 1-143); details: protein: recombinant; tags: N-terminal GST; dsDNA, one strand shown
T12 sequence: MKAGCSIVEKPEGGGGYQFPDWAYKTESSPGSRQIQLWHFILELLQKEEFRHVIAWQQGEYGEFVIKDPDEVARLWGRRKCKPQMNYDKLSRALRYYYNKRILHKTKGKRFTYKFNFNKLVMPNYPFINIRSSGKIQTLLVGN
Outline: as §1

ETV6 = ETV6 (Homo sapiens, UniProt P41212 1-452); details: protein: recombinant; tags: N-terminal GST; dsDNA, one strand shown
Outline: as §1

Sequence of ELF4 (Q99607 whole entry): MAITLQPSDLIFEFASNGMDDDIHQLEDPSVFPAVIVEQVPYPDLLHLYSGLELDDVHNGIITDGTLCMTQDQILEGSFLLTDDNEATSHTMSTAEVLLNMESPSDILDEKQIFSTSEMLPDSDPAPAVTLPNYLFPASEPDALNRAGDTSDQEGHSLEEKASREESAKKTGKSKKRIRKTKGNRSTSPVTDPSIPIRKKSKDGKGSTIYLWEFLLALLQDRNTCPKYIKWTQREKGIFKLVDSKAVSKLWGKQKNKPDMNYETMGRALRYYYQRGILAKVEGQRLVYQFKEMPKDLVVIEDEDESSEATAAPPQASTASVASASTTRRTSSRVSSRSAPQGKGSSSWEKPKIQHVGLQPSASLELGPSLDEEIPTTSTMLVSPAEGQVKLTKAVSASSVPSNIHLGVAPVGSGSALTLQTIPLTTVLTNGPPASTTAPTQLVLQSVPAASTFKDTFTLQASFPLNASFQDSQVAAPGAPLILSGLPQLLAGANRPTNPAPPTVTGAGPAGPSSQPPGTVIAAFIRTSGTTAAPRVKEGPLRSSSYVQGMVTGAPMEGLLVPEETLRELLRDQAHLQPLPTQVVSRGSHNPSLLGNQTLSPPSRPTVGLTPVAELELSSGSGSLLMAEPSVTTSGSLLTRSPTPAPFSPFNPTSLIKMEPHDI
Sequence of ETV5 (P41161 whole entry): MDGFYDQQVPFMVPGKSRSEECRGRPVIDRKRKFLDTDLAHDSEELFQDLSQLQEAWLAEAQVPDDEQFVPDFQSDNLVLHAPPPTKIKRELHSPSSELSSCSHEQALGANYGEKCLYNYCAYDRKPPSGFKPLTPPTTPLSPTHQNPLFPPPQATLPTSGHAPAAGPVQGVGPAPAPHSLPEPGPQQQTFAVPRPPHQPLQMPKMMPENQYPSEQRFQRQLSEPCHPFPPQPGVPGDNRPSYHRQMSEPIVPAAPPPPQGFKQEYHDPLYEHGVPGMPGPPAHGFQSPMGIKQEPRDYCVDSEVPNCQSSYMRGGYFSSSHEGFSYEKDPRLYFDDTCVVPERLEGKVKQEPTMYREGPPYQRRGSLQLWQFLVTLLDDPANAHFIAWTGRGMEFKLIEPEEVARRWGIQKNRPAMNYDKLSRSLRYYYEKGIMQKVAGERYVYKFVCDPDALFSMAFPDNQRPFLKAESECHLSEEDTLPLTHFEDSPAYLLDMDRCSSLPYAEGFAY
Sequence of ETV1 (P50549 whole entry): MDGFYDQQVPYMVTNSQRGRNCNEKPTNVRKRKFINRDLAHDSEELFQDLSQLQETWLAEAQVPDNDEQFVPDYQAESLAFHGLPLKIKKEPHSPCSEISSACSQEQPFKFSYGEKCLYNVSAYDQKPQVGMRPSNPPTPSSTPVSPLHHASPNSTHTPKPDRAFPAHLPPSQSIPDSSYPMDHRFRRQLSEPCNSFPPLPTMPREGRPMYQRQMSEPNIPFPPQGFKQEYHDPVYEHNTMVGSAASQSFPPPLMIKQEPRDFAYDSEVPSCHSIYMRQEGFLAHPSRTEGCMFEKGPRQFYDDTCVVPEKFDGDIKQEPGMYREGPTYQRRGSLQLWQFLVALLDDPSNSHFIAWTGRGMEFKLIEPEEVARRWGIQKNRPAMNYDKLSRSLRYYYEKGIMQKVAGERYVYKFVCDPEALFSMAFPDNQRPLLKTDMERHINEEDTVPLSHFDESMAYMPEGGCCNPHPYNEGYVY
Sequence of ETV6 (P41212 whole entry): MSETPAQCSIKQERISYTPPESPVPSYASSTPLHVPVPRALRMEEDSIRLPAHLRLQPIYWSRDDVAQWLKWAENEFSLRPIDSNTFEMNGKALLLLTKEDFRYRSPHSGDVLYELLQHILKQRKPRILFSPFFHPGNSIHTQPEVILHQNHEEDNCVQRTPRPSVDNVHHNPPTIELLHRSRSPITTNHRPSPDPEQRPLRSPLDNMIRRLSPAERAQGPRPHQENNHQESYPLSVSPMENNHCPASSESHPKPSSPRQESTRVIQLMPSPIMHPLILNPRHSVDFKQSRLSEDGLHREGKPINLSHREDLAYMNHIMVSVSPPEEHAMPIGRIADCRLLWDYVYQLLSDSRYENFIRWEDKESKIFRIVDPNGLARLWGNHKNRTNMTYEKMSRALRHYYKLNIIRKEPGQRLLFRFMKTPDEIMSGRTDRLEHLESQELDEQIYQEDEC
Sequence of HSF1 (Q00613 whole entry): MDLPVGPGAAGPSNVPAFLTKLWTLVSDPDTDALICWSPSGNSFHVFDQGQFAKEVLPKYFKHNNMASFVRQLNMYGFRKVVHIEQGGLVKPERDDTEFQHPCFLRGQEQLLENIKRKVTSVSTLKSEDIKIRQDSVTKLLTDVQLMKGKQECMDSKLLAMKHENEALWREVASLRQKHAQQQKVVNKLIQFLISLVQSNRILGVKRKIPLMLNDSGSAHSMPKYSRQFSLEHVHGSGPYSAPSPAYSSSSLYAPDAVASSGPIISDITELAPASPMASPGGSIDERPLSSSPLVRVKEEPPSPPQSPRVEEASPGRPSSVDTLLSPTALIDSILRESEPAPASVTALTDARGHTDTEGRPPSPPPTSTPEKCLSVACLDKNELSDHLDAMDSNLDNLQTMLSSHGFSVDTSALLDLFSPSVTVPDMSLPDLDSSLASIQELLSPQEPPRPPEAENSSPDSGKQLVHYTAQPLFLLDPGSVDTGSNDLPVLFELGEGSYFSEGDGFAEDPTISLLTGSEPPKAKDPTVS

**Q.** For TGAAAC, which binding signal (FEV) is on record?
**A.** The binding signal was 1.31 fold enrichment (6-mer frequency, TF over GST control).

**Q.** What about the binding signal (ETV5) of the same sequence?
**A.** The binding signal was 1.33 fold enrichment (6-mer frequency, TF over GST control).

**Q.** And the binding signal (HSF1)?
**A.** Its binding signal is 1.13 fold enrichment (6-mer frequency, TF over GST control).

**Q.** What about the binding signal (SPIC) of the same sequence?
**A.** The binding signal was 1.27 fold enrichment (6-mer frequency, TF over GST control).

**Q.** What about the binding signal (ELF4) of the same sequence?
**A.** Its binding signal is 1.27 fold enrichment (6-mer frequency, TF over GST control).

**Q.** What about the binding signal (ELK4) of the same sequence?
**A.** Its binding signal is 1.18 fold enrichment (6-mer frequency, TF over GST control).

**Q.** What about the binding signal (ETV2) of the same sequence?
**A.** Its binding signal is 1.4 fold enrichment (6-mer frequency, TF over GST control).

**Q.** And the binding signal (ELF3)?
**A.** The binding signal was 1.42 fold enrichment (6-mer frequency, TF over GST control).

**Q.** And the binding signal (ETV1)?
**A.** The binding signal was 1.27 fold enrichment (6-mer frequency, TF over GST control).

**Q.** And the binding signal (ERF)?
**A.** The binding signal was 1.17 fold enrichment (6-mer frequency, TF over GST control).

**Q.** And the binding signal (ETV3L)?
**A.** The binding signal was 1.17 fold enrichment (6-mer frequency, TF over GST control).

**Q.** What about the binding signal (ETS2) of the same sequence?
**A.** The binding signal was 1.3 fold enrichment (6-mer frequency, TF over GST control).

**Q.** What about the binding signal (SPDEF) of the same sequence?
**A.** The binding signal was 1.28 fold enrichment (6-mer frequency, TF over GST control).

**Q.** And the binding signal (ETV7)?
**A.** Its binding signal is 1.28 fold enrichment (6-mer frequency, TF over GST control).

**Q.** What about the binding signal (ELF5) of the same sequence?
**A.** Its binding signal is 1.15 fold enrichment (6-mer frequency, TF over GST control).

**Q.** And the binding signal (ETV3)?
**A.** Its binding signal is 1.28 fold enrichment (6-mer frequency, TF over GST control).

**Q.** And the binding signal (ETV6)?
**A.** The binding signal was 1.13 fold enrichment (6-mer frequency, TF over GST control).
